# Rows were chosen to be rich in hits. Some 2.1% of all compounds tested hit in one or more screens of this group.
# Abeta rescue: restores growth of yeast expressing A-beta42 peptide; yeast expressing A-beta42, growth rescue, OD600, 48 h; response scale: 0% DMSO, 100% iron-clioquinol control; Potency, µM (top dose mostly 46.1 µM), most hits filed as activators; 410,000 tested, 0.063% active; AID 1347071; note: nearly all actives have a fitted effect of over 55% in size
#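 Growth rescue measured by 600 nm absorbance after 48 h yeast culture at 30 C with compound. Values normalized between DMSO and an equimolar ferric chloride plus clioquinol control.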
# TSG101-PTAP inh: blocks PTAP/TSG101 interaction to inhibit HIV-1 budding. Q99816. Potency, µM (top dose mostly 115 µM), for the others: top-dose activity change, negative = inhibition, most hits filed as inhibitors. 340,000 tested, under 10 active. Fluorescence polarization, FITC-PTAP peptide / Tsg101 binding; active = well fitted inhibition curve with a large enough effect in the main read-out, with a control signal flat, not every such curve was filed as active; inconclusive = small, poorly fitted or top-dose-only effect, or effect the other way, or a change in a side signal; inactive = no such curve, though single readings can be large or run the other way; note: % of control where 0% means no effect
# Target sequence (Q99816 whole entry, looked up): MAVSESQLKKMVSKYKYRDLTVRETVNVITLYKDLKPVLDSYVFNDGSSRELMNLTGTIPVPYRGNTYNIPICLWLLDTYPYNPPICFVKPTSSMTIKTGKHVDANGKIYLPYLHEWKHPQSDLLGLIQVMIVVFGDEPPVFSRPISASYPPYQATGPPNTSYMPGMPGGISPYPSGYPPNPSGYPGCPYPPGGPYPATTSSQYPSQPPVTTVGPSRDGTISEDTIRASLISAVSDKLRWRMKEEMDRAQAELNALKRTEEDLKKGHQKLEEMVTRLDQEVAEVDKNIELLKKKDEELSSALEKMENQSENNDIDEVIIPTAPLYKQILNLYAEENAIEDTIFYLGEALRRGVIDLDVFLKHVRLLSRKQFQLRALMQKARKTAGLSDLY
#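 Compounds were pin-transferred onto Tsg101 binding domain (10 uM final) in HEPES pH 7.5 buffer, then FITC-PTAP peptide was added at 50 nM final. After 20 min at RT, polarization reported peptide displacement across a qHTS concentration series.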
# TDP43 rescue: inhibitors of TDP-43 toxicity in yeast; 410,000 tested, 1.8% active; TDP-43 expressing yeast growth rescue, BacTiter-Glo, 24 h; Potency, µM (titrated, usually from 46.1 µM), for inactives: top-dose growth rescue (activation), actives largely listed as activators; note: % of control where 0% means no effect; nearly all actives have a fitted effect of over 50% in size
#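 Luminescence from BacTiter-Glo reports growth of TDP-43-expressing yeast after 24 hr at 30 deg C with compound. Cells were raffinose-pregrown to mid-log, then seeded in galactose medium at OD600=0.02.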
# aSyn rescue: rescues yeast growth from alpha-synuclein toxicity. 370,000 tested, 0.14% active. Yeast expressing alpha-synuclein, growth rescue, BacTiter-Glo, 24 h. Potency, µM (titrated, usually from 46.1 µM), for the others: top-dose growth rescue (activation), usual class: activators; note: % of control where 0% means no effect; nearly all actives have a fitted effect of over 65% in size
#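 Readout is rescue of growth in alpha-synuclein-expressing yeast, so inhibitors of toxicity appear as activators. Growth after 24 hr at 30 deg C in galactose medium is quantified by luminescence.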
# FUS suppressor: rescues growth of FUS-expressing yeast; S. cerevisiae FUS-expressing, growth rescue, OD600, 24 h; Potency, µM (series often up to 76.6 µM), hits mostly activators; 390,000 tested, 0.24% active;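 note: plate controls were DMSO vehicle for no effect and reference control for full effect; nearly all actives have a fitted effect of over 55% in size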
#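 Restored growth of FUS-toxic S. cerevisiae, read as 600 nm absorbance after 24 h at 30C in galactose medium (starting OD 0.005). Controls CP55940 and DMSO.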
# An asterisk follows results filed as active; i = inactive; ? = inconclusive; . = not tested or not shown; [ ] = dose if it differs, or a comment. Unless noted, calls come from the whole dose curve; as a rule, active = well fitted curve in the direction sought with a large enough effect; inconclusive = small, poorly fitted or top-dose-only effect, or another doubt; inactive = no such curve, though single readings can be large; an effect the other way counts as inactive or inconclusive. Potency is the fitted concentration of half-maximal effect.
SMILES,Abeta rescue,TSG101-PTAP inh,TDP43 rescue,aSyn rescue,FUS suppressor
NC(=S)NN=C1c2ccccc2-c2ccccc21,i,-4%,18µM*,10%,i
C=C1C2=C(C(=O)N1OC)[C@@H](O)[C@@](C)(O)[C@@H](CCCCC)O2,i,.,4%,-1%,i
CC(=O)c1ccccc1OC(=O)c1ccc([N+](=O)[O-])o1,i,-7%,10µM*,?,i
COc1ccc(CNC(=O)CCC(=O)N2CCSc3ccccc32)cc1,i,.,-2%,.,i
CCCCn1nc(NC(=O)CC)c2cc3cc(OC)ccc3nc21,i,0%,11µM*,0%,i
CCn1c(=O)c2sccc2n2c(CCCC(=O)N3CCN(c4ccc(F)cc4)CC3)nnc12,i,.,9%,.,i
Cc1c(Cl)cccc1NC(=S)Nc1ccccn1,i,-10%,24%,1%,i
Cc1ccc(CNC(=O)c2ccc(N3CCC4(CC3)CC(c3cccc(Br)c3)=NO4)c(N)c2)cc1,i,-1%,4%,4%,18µM*
CCOC(=O)N1CCN(C(=O)c2ccc3oc(CCCc4ccccc4)nc3c2)CC1,i,0%,16µM*,6%,i
Cc1ccc(-n2c(C)cc(C(=O)CSc3nncs3)c2C)cc1,i,-7%,22µM*,-20%,i
COc1ccc(OCC(=O)Nc2nc3c(s2)CCCC3)cc1,i,-5%,?,11%,i
Oc1ccc(Cl)cc1-c1cc(-c2cccc(Br)c2)n[nH]1,i,-2%,?,-4%,i
CCCCc1ccc(NC(=O)c2ccc(=O)n(Cc3cccc(C)c3)c2)cc1,i,.,0%,1%,i
CCc1ccc(C(C)NC(=S)NCc2ccc(F)cc2)cc1 (centres undefined),4.5µM*,-1%,27%,-9%,i
COC(=O)[C@]12C[C@H](CC(=O)N3CCN(C(=O)C4CC4)CC3)C(=O)N(Cc3ccco3)C1=C[C@H](C1CCCC1)O[C@@H]2C,.,.,.,.,i
COC(=O)c1sc(-c2ccc(C(C)(C)C)cc2)cc1NC(=O)CSCC(=O)O,i,-8%,15%,-22%,28µM*
CCOC(=O)c1nnc(-c2cccs2)nc1Oc1ccccc1C(=O)OC,i,-3%,-3%,11%,i
COc1ccc(N2CCN(C(=O)CSc3ncnc4scc(-c5ccc(C)cc5)c34)CC2)cc1,i,-4%,11µM*,-5%,i
COc1ccc(Cl)cc1C(=O)Nc1sc2c(c1C(=O)OC(C)C)CCCC2,i,.,23%,.,i
COc1ccccc1C(=O)NC1CCCCN(Cc2cccc(C(F)(F)F)c2)C1=O (centres undefined),.,.,.,.,i
O=C(NCCN1C(=O)S/C(=C\c2cccc(Cl)c2Cl)C1=O)C1=COCCO1,i,0%,4µM*,2%,i
CCN(CC)C(=O)c1c(NC(=O)c2ccccc2F)sc2c1CCC(C(C)(C)C)C2 (centres undefined),i,.,0%,.,?
COc1ccc(C2=CC(=O)CC(c3ccc(OC)cc3)C2)cc1 (centres undefined),i,-5%,25µM*,14%,i
O=C(COc1ccc2ccccc2c1)N1c2ccccc2Sc2ccccc21,i,-4%,-19%,5%,?
Fc1ccc(-c2nc3c4ccccc4ccn3c2Cc2ccccc2C(F)(F)F)cc1,?,.,?,16%,i
SMILES,Abeta rescue,TSG101-PTAP inh,TDP43 rescue,aSyn rescue,FUS suppressor
COc1ccc([N+](=O)[O-])cc1NC(=O)CSc1ccccc1,i,-5%,28%,12%,i
O=C(NC1CCCCN(Cc2cccc(Cl)c2)C1=O)c1cccc([N+](=O)[O-])c1 (centres undefined),.,.,.,.,i
COc1ccc(OCc2cc(-c3ccc(Cl)cc3)no2)cc1,i,-7%,0%,0%,i
CC(Cc1cccs1)NC(=S)Nc1ccccc1 (centres undefined),11µM*,-4%,-11%[0.397 µM],1%,i
COC(=O)c1ccc(OCC2c3cc(OC)c(OC)cc3CCN2C(C)=O)cc1 (centres undefined),i,-2%,5%,6%,i
O=C(Nc1ccc2c(c1)OCO2)c1cc(C2CCCN(C(=O)CCCc3ccccc3)C2)on1 (centres undefined),i,.,?,17%,?
O=C(O)c1ccccc1-c1ccccc1C(=O)Nc1cccc(Br)c1,i,-3%,2%,7%,i
C[C@H]1CCCCO[C@@H](CN(C)S(=O)(=O)c2ccc(Cl)cc2)[C@@H](C)CN([C@@H](C)CO)C(=O)c2cc(NS(=O)(=O)c3ccccc3)ccc2O1,i,.,0%,-1%,i
Oc1cccc2ccc(/C=C/c3ccccc3Br)nc12,?,0%,-66%,?,i
COc1cccc(N2CCN(C(=S)Nc3ccccc3OC)CC2)c1,i,0%,0%,1%,i
COc1ccc(CC(=O)N2CCc3cc(OC)c(OC)cc3C2COc2cc(C)cc(C)c2)cc1OC (centres undefined),i,.,.,.,?
CC1(Cc2ccc(Cl)cc2)C(=O)Nc2c(Cl)ccc(Cl)c21 (centres undefined),i,.,-26%,?,i
CN1C(=O)c2ccccc2Sc2ccc(NC(=O)c3ccccc3F)cc21,i,.,18µM*,.,i
O=C(NC(=S)NCc1ccncc1)c1ccccc1,i,-4%,7%,-9%,i
O=C1/C(=C/c2ccccc2Cl)SC(=S)N1CCCC(=O)N(CCO)c1ccccc1,i,0%,27%,18µM*,i
Cc1c(C(=O)NCCSCc2ccc(Cl)cc2Cl)cccc1[N+](=O)[O-],i,0%,14µM*,25%,i
C[C@@H](c1ccccc1)N1C[C@@H](COCc2ccccc2)Oc2cc(N3CCC[C@H]3C(N)=O)ccc2S1(=O)=O,i,.,14%,-3%,22µM*
Cc1cc(/C=C2\C=Cc3ccccc32)cc(C)c1N,.,.,.,-22%,.
O=c1c2c(-c3ccc(Cl)cc3)csc2nc2n1CCC2,i,-1%,14µM*,-3%,.
COc1ccc(-n2nc(C(=O)Nc3ccc(C(C)=O)cc3)nc2-c2ccccc2)cc1,i,.,22µM*,.,i
COc1cccc(NC(=O)CN(C)C(=O)/C=C/c2cn(-c3ccccc3)nc2-c2ccc(OC)c(OC)c2)c1,i,-2%,11%,1%,40µM*
CC(C)S(=O)(=O)c1oc(-c2cccs2)nc1S(=O)(=O)c1ccc(F)cc1,i,.,8.9µM*,.,i

# Screens (PubChem)
